Reference: the supplement of paper PMC6555819

tested on: VDR:RXRa (NR concentration 270 nM, RXRa partner concentration 90 nM); assay: PBM binding z-score (relative to random genomic background probes); higher = stronger binding; sequences stand for … in GC…GCGATTGACAGCGTAGAATGAAGG
Procedure: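 Protein-binding microarray (Agilent 4x180K custom design, double-stranded 60-nt probes: 5' GC cap, 34-nt variable region, 24-nt constant primer region; full probe sequence given). Purified or IVT nuclear receptor:RXRα heterodimers (3:1 NR:RXRα, mostly 270:90 nM) or homodimers were incubated for 1 h in PBS with 2% milk and no ligand, then detected with Alexa488 antibodies. Fluorescence from o1-orientation probes (~5 replicates averaged) was converted to z-scores against 500 random hg19 background probes. Variable regions are seed direct-repeat (DR0–DR5) sites, all their single-nucleotide variants and half-site ablations.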

Sequence | PBM binding z-score
ATCTCTAGGTAACAACTTCAGTGAAAGAGAGGAC | 0.366
ATCTCTACGTAACAAGTTCAGTGAAAGAGAGGAC | 1.38
AGAACGAGGGCACGCTGTGTTGATAGCAGAGTAG | 0.783
CGTCCAAGGTCAGTAGGTCAGTGAAAGCGACGTG | 3.29
CGTCAAAGTTTAAGGTAACGTAACAGAAAGCAGC | 0.3
GCTATTTGTTGAAAGGGCAACCGAATGATTCTCG | 0.521
ATCTCTAGGTAAGACTCAGTTCAGGGAAGAACGC | 1.06
GCTAGTTGGTCAGTAAAAGGCCACACACCGGTCG | -0.219
GCTGCTAGGTCAGGTTAGTCAGCTAACGGGTACG | 0.235
GCTAACAGGCCATTTGGGTCACTCAATGACGGGC | 1.45
AGGATGAGGTTATTAAGATCAGGGAATTGCGGTC | 2.66
TAGCGTAGGTCATTCAGGGGCCAGTATAGAAAGC | 3.37
TCGAGTAGGTTAGTCGGGGCATCCAGCCAACATA | 1.5
CGAACGAGTGCATGAGTTGATAGCAAATGCCGAT | 1.58
ACAGACAGGTGATGAATGTAACTCAGGCTATCAT | -0.0862
AGAATGACGTTAAGATCAGGGAAACAGAATACAT | -0.215
TCATCTAGGTAAAAGGTGAAAGTCGGTGTGGTAA | 1.5
TAGCCTAGGTTATTGGGCCAGTATAGTACGCATC | -0.034
GGAGCGAGGGCAAAGTTGATAGCATCTGTCGACG | 0.834
GCTTATAGATCAAGGTTAAGAAAGACTAAGCTAA | 0.244

Sequence | PBM binding z-score
CCTACTGGGCCATAAAGGTCATTGATGCCGATAA | 4.93
ACTCGGAGGAAAAAGGTCAGAGCTACGCCAGTGA | 2.07
ATCGTAAGGTCGAAGGTGAGTATACCCACCCGAA | 2.04
TGTACAGGGTCAAAGGCCAGAGTACGAATGTCGA | 4.59
GCGATTAGTTGAAAGGGCAACCGAATGATTCTCG | 0.316
GCGTCTGGGGCATCAGCAGGTTACCATAACTTAA | -0.165
CCTTCTAGGTCAATGGTCAGCTAAAGCAGCTCGC | 1.16
ATATGTAGGTGACATCCGGGTCATTCAGGCTATG | 4
GCTTGTAGATCAAGGTTAACAAAGACTAAGCTAA | 0.333
TTACCAATGTGAAGGTCGTTGATCCCTCTGTAGA | 1.17
CGAACTAGGTCAAGGACAGTGAATCTCCGCACGC | 1.32
GCTGCTATGTCAACTGATGGTCAGCTAAAGCTCG | -0.38
TAGCCCAGGTCAGATCGGGCCAGTATACGCTATA | 0.983
TCTCGGAGGACTCGAAAGGTCAGAGCTCGACATC | 2.4
TCATATAGGTAAACAGGTGAAATTCCGTAAGTTA | 1.35
CCTCAAAGTTCAAGGTAACGTAACAGAAAGCAGC | 4.07
TCTTGTAGATCAGCAGGTTAAGAGAGCTGGCCAA | 0.132
ATATGTAGGTTATCGGGTCATTCTGTTTGCGCAT | 3.82
TAGCCTAGGTCATGCGGACCAGTATAGTGTCGGC | 1.99
ATATGTAGCTTACATCCGGGTCATTCAGGCTATG | 2.82
